# From PubChem BioAssay AID449739 (Vanderbilt High Throughput Screening Facility, 2010)
# Screen size: about 100,000 compounds; about 4,200 (4.2%) were called active. This excerpt belongs to a sample that is enriched for actives. Values without a mark were called inactive.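 Rule for the calls: active = single-dose well whose peak fluorescence ratio is a statistical outlier from its plate by either plate-standardised score or position-corrected B-score; inactive = the rest.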
# Molecular target: Voltage-dependent T-type calcium channel subunit alpha-1H (Homo sapiens) (UniProt O95180)
# Assay: Cav3.2 calcium influx blockers – cell-based, Fluo-4 calcium fluorescence, FDSS, MLSMR library, primary screen (AID 449739)
# Details: Cav3.2-expressing cells, at 10 µM, active compounds read low
# Chain of Voltage-dependent T-type calcium channel subunit alpha-1H (Homo sapiens) (O95180 whole entry, looked up): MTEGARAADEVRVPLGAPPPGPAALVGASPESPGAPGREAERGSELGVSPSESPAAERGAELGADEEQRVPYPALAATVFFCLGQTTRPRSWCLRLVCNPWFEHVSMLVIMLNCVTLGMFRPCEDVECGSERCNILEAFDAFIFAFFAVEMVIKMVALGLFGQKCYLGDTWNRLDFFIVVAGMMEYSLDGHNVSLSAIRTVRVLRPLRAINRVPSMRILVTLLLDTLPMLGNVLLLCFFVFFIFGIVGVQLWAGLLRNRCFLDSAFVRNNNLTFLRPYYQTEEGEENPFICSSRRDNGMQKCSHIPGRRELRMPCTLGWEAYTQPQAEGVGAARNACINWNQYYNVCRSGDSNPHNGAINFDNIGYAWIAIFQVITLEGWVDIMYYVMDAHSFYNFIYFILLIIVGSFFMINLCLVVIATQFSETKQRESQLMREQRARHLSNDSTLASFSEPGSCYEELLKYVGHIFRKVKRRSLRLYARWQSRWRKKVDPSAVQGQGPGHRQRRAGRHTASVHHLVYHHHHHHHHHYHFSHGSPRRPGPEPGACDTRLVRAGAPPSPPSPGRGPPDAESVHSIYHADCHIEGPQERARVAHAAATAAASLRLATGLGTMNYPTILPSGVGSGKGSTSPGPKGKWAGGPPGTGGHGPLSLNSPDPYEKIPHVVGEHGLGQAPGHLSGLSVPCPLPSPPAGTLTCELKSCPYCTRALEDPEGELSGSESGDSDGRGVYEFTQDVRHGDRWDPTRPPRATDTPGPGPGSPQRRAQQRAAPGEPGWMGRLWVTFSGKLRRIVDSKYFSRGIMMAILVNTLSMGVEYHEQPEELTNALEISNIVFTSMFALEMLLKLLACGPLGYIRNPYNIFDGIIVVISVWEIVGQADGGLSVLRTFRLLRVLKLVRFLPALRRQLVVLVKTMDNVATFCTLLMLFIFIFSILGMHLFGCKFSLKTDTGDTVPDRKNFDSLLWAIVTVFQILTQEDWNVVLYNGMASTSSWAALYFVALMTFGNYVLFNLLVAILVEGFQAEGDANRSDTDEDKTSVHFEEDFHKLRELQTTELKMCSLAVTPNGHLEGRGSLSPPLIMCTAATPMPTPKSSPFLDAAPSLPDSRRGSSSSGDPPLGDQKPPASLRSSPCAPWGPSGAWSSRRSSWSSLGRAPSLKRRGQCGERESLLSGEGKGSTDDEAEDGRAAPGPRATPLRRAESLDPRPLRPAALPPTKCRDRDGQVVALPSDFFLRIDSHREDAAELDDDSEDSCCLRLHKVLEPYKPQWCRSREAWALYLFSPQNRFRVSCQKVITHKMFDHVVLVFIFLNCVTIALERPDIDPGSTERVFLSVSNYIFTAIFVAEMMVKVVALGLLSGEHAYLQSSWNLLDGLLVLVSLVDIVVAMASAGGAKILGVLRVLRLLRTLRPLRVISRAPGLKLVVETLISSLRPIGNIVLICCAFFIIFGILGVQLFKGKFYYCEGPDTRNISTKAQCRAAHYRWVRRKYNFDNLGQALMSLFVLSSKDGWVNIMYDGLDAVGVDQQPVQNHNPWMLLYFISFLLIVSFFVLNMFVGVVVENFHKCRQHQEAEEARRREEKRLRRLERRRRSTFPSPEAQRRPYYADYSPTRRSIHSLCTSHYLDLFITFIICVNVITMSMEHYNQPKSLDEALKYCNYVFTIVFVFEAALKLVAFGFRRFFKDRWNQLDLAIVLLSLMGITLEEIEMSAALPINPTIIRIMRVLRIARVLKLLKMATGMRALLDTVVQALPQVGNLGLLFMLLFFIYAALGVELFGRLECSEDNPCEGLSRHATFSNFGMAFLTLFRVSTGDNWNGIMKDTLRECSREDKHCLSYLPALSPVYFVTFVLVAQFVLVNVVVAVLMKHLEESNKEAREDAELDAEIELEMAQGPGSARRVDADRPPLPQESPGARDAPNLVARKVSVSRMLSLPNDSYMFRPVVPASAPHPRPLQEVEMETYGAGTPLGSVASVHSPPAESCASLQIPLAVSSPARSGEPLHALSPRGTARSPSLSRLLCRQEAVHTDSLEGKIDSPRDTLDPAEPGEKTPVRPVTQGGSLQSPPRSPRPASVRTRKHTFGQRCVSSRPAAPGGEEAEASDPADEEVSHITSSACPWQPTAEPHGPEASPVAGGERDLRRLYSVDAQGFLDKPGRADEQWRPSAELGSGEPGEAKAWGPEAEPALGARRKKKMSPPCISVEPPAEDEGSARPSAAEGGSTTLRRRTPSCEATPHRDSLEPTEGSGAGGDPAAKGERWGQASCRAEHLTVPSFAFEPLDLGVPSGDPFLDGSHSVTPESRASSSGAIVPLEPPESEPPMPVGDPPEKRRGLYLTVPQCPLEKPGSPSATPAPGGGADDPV
row,SMILES,B-score
1,COc1ccccc1-c1n[nH]c2c1[C@H](C)CC[C@H]2C(C)C,-2.06
2,COc1ccccc1C(=O)Nc1ccc(NC(=O)c2ccco2)c(C)c1,-5.24 (active)
3,O=C(N/N=C/c1ccc(O)c(O)c1)C1c2ccccc2Oc2ccccc21,1.05
4,O=C(NCCCN1CCOCC1)c1cc2c(s1)CCC2,0.565
5,Cc1ccc(-n2c(C)cc(/C=C(\C#N)C(=O)NCC3CCCO3)c2C)cc1 (stereo not given),-1.95
6,COc1cc(/C=C/CO)cc(OC)c1O[C@@H]1O[C@H](CO)[C@@H](O)[C@H](O)[C@H]1O,0.144
7,COc1ccc(-c2cn(-c3ccc(C)cc3)c(=O)n2CC(=O)Nc2ccc(OC)c(OC)c2)cc1,-1.46
8,CCOc1ccc(C(=O)Nc2cc(OC)ccc2OC)cc1,-0.483
9,COc1ccccc1C1=CC(=O)CCC1,1.41
10,COc1cccc(-c2nnc(SCCOc3ccc4c(C)cc(=O)oc4c3)o2)c1,1.22
11,O=C(NCC1CC1)c1onc(CSc2ccccc2)c1C(=O)NCC1CC1,-1.14
12,CCN1C(=O)N[C@@H](c2ccccc2)[C@H](C(C)=O)[C@H]1C,0.0204
13,O=C(CN1CCCCC1)N1c2ccccc2Sc2ccc(C(F)(F)F)cc21,-2.51
14,CCOC(=O)c1cccc(NC(=O)CN(c2ccc(C)cc2)S(=O)(=O)c2c(C)noc2C)c1,-6.06 (active)
15,CC(Sc1nc2ccccc2c(=O)n1Cc1ccco1)C(=O)c1ccccc1 (stereo not given),-4.25 (active)
16,CC(=O)c1cnn(-c2cc(Oc3ccc(F)cc3)ncn2)c1C,-0.109
17,COc1cccc(N(CC(=O)N2CCc3ccccc3C2)S(C)(=O)=O)c1,1.04
18,Cc1nnc(SCC(=O)N2CCc3ccccc3C2)s1,0.719
19,CCO[C@H]1OC(C(=O)O)=C[C@@H](C2CCCCC2)[C@@H]1CCCO,-0.908
20,COc1ccc(C(=O)Nc2ccccc2C(=O)N/N=C/c2ccc(O)c(OC)c2)cc1,0.134
21,Cc1[nH]n(-c2ccc(Cl)cc2)c(=O)c1/C=N/n1c(C)nc2ccccc2c1=O,-2.58
22,CC(C)(C)Oc1ccccc1Nc1nc(NCCO)nc(N2CCCC2)n1,0.107
23,CSc1ccc(S(=O)(=O)Nc2cccc(F)c2)cc1,-4.09 (active)
24,CC1(OC(=O)CCc2ccccc2)C(=O)C=C2C=C(c3ccc(C#N)cc3)N(CCc3ccccn3)C=C2C1=O (stereo not given),0.634
25,CCCn1c(C(O)c2cc(OC)ccc2OC)nc2ccccc21 (stereo not given),-1.69
